PubChem BioAssay (NCI)
This is part of a sample that, as a whole, favours compounds with a hit. Of some 83,000 tested, about 20% had one in any assay.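 Compound tested at a single concentration for 48 hours in 96-well plates; a percent growth value below 10 was scored as active.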 A number with no mark means an inactive call. Activity calls are given as the source filed them.

Columns and labels:
Assay in all cases: NCI-60 one-dose screen, 48 h (100 = growth as untreated, 0 = no growth, -100 = all killed)
Details in all cases: 10 µM unless noted
[1] = tested on: SK-MEL-2 melanoma
[2] = tested on: EKVX NSCLC
[3] = tested on: SN12C renal
[4] = tested on: UO-31 renal
[5] = tested on: TK-10 renal
[6] = tested on: ACHN renal
[7] = tested on: CAKI-1 renal
[8] = tested on: A498 renal
[9] = tested on: CCRF-CEM leukemia
[10] = tested on: MOLT-4 leukemia

Nc1ncnc2c1C(c1ccccc1)c1ccc3ccccc3c1O2 (stereo unspecified)
growth [1]: 91.1% | growth [2]: 90.6% | growth [3]: 73.6% | growth [4]: 56.5% | growth [5]: 96% | growth [6]: 80.9% | growth [7]: 81.1% | growth [8]: 94.7% | growth [9]: 91.6%

CC(=O)O[C@@H]1C[C@]2(C(C)C)O[C@@]1(C)[C@@H]1CCC(C)=C1[C@@H]2OC(=O)/C=C/c1ccccc1
growth [1]: 89.7% | growth [2]: 83.5% | growth [3]: 48.4% | growth [4]: 60.5% | growth [5]: 95.4% | growth [6]: 34.6% | growth [7]: 71.3% | growth [8]: -4.32% (active) | growth [9]: 84.9%

N#CC(C#N)N=Nc1ccc(Br)cc1
growth [1]: 82.1% | growth [2]: 55.9% | growth [3]: 21.3% | growth [4]: 2.16% (active) | growth [5]: 36.5% | growth [6]: 16.6% | growth [7]: 6.33% (active) | growth [8]: 100% | growth [9]: 9.65% (active) | growth [10]: 31.8%

Cc1ccc(CNc2ccc3nc(CCC4CCCCC4)[nH]c3c2)cc1
growth [1]: 58.8% | growth [2]: 53.4% | growth [3]: 45.7% | growth [4]: 23.8% | growth [5]: 54.8% | growth [6]: 47.8% | growth [7]: 35.8% | growth [8]: 57.5% | growth [9]: 39.9%

COc1ccc(/C=C/C(=O)c2cccc(OCCCCOc3cccc(C(=O)/C=C/c4ccc(OC)c(OC)c4)c3)c2)cc1OC
growth [1]: 81.2% | growth [2]: 55% | growth [3]: 79.9% | growth [4]: 62% | growth [5]: 114% | growth [6]: 77.8% | growth [7]: 74.2% | growth [8]: 79.9% | growth [9]: 62.7%

CC(=O)N1N=C(c2ccc(Nc3nc(Nc4ccccc4)nc(Nc4ccccc4)n3)cc2)CC1c1cccc([N+](=O)[O-])c1 (stereo unspecified)
growth [1]: 60.6% | growth [2]: 77.3% | growth [3]: 96.3% | growth [4]: 63.9% | growth [5]: 127% | growth [6]: 94.2% | growth [7]: 91.7% | growth [8]: 94.5% | growth [9]: 94.3%

Cc1ccc2c(c1)=C/C(=C\c1cc(-c3ccccc3)oc1O)C(=O)N=2
growth [1]: 114% | growth [2]: 92.6% | growth [3]: 106% | growth [4]: 100% | growth [5]: 97.6% | growth [6]: 105% | growth [7]: 91.1% | growth [8]: 96.6% | growth [9]: 100%

Nc1n[nH]c2cccc(C#Cc3cccc(NC(=O)c4cc(F)cc(C(F)(F)F)c4)c3)c12
growth [1]: 63.2% | growth [2]: 92.8% | growth [3]: 53.1% | growth [4]: 36.8% | growth [5]: 111% | growth [6]: 64.7% | growth [7]: 104% | growth [8]: 57.1% | growth [9]: 43% | growth [10]: 48.1%

CCCCCOC(=O)c1c(C)[nH]c(/C=C2\N=C(c3ccc[nH]3)C=C2OC)c1C
growth [1]: -71.2% (active) | growth [2]: 12.5% | growth [3]: 3.4% (active) | growth [4]: -69.6% (active) | growth [5]: 4.49% (active) | growth [6]: -72.3% (active) | growth [7]: -17.3% (active) | growth [8]: -21% (active) | growth [9]: -13.2% (active)

O=C1/C(=C/c2ccccc2O)CC/C1=C\c1ccccc1O
growth [1]: 105% | growth [2]: 56.9% | growth [3]: 27.7% | growth [4]: 46.4% | growth [5]: 160% | growth [6]: 70.2% | growth [7]: 92.4% | growth [8]: 108%

O=C(N/N=C/c1ccc(Cl)cc1)c1[nH]c2ccc(Cl)cc2c1-c1ccccc1
growth [1]: -9.34% (active) | growth [2]: 40.7% | growth [3]: 28.1% | growth [4]: 24.7% | growth [5]: 51.8% | growth [6]: 28.4% | growth [7]: 20.9% | growth [8]: 36.2% | growth [9]: 19.3% | growth [10]: 33.7%

O=C1NC(=O)C(Cc2ccc(OCc3ccc(-c4ccc(Cl)cc4Cl)cc3)cc2)S1 (stereo unspecified)
growth [1]: 49.8% | growth [2]: 37.8% | growth [3]: 59.5% | growth [4]: 34.1% | growth [5]: 72.9% | growth [6]: 55.2% | growth [7]: 32.7% | growth [8]: 83.4% | growth [9]: 42.2%

CC1OC(n2c3ccccc3c3c4c(c5c6ccccc6[nH]c5c32)C(=O)N(CCN2CCCC2)C4=O)CC(O)C1O (stereo unspecified)
growth [1]: 86.5% | growth [2]: 57% | growth [3]: 42% | growth [4]: 44.5% | growth [5]: 68.9% | growth [6]: 16.6% | growth [7]: 20.1% | growth [8]: 55.5% | growth [9]: 27.2% | growth [10]: 11.3%

O=C(C[C@]1(O)C(=O)Nc2ccccc21)c1cccc(C(F)(F)F)c1
growth [1]: 91.2% | growth [2]: 99.5% | growth [3]: 80% | growth [4]: 58.1% | growth [5]: 138% | growth [6]: 88.2% | growth [7]: 81.7% | growth [8]: 99.8% | growth [9]: 97%

Cn1ccc(=O)c(C(=O)Nc2nsc3ccc([N+](=O)[O-])cc23)c1
growth [1]: 55.7% | growth [2]: 81.7% | growth [3]: 75.3% | growth [4]: 28.1% | growth [5]: 50% | growth [6]: 32.6% | growth [7]: 6.88% (active) | growth [8]: 31.9% | growth [9]: 82.7% | growth [10]: 83.4%

COC(=O)C1Cc2ccccc2CN1C(=O)c1ccc2c(c1)Cc1ccccc1-2 (stereo unspecified)
growth [1]: 47.4% [50 µM] | growth [2]: 24.5% [50 µM] | growth [3]: 38.5% [50 µM] | growth [4]: 13.9% [50 µM] | growth [5]: 52.2% [50 µM] | growth [6]: 43.3% [50 µM] | growth [7]: 28.7% [50 µM] | growth [8]: 27.3% [50 µM] | growth [9]: 32.1% [50 µM]

O=C(Nc1ccc(OS(=O)(=O)c2ccc(F)cc2)cc1)C1CCCCCC1
growth [1]: 98.2% | growth [2]: 96% | growth [3]: 88.9% | growth [4]: 101% | growth [5]: 107% | growth [6]: 110% | growth [7]: 91.7% | growth [8]: 85.1% | growth [9]: 81.5%

N#Cc1c(-c2ccccc2)[nH]c2ncc(-c3ccccc3)n2c1=O
growth [1]: 72.9% | growth [2]: 75.3% | growth [3]: 99.5% | growth [4]: 65.4% | growth [5]: 120% | growth [6]: 83.4% | growth [7]: 83.4% | growth [8]: 102% | growth [9]: 104%

CNc1nnc2n(-c3ccccc3)c(=O)c3cnn(-c4ccccc4)c3n12
growth [1]: 82% | growth [2]: 90.4% | growth [3]: 104% | growth [4]: 81.3% | growth [5]: 79.9% | growth [6]: 88.8% | growth [7]: 81% | growth [8]: 71.7% | growth [9]: 85.8%

CCCNc1nc2ccccc2c2c1S(=O)(=O)c1ccc(Cl)cc1C2=O
growth [1]: 8.94% (active) | growth [2]: 25.8% | growth [3]: -1.38% (active) | growth [4]: 10.9% | growth [5]: 17.3% | growth [6]: 10.7% | growth [7]: 18.2% | growth [8]: 31.1% | growth [9]: -5.94% (active)

CC(C)=CC(=O)OCC(=O)O[C@@H]1C[C@]2(C(C)C)O[C@@]1(C)[C@@H]1CC[C@@H](C)[C@H]1[C@@H]2OC(=O)/C=C/c1ccccc1
growth [1]: 89% | growth [2]: 84.1% | growth [3]: 39.8% | growth [4]: -64.7% (active) | growth [5]: 95.5% | growth [6]: 4.57% (active) | growth [7]: 12.8% | growth [8]: -79.2% (active) | growth [9]: 78.4%

CN1C(=O)/C(=C\c2c(Cl)cccc2Cl)c2ccccc21
growth [1]: 97.7% | growth [2]: 87.6% | growth [3]: 94.8% | growth [4]: 75.4% | growth [5]: 89.4% | growth [6]: 97.2% | growth [7]: 68.3% | growth [8]: 55.4% | growth [9]: 89.5% | growth [10]: 79.4%

C/C(=N\O)c1ccc(Cl)cc1
growth [1]: 120% | growth [2]: 103% | growth [3]: 99% | growth [4]: 91.4% | growth [5]: 107% | growth [6]: 105% | growth [7]: 96.9% | growth [8]: 111% | growth [9]: 118%

COc1cc2oc(-c3cccc(NC(=O)c4ccccc4)c3)cc(=O)c2c(OC)c1OC
growth [1]: 76.8% | growth [2]: 103% | growth [3]: 76.2% | growth [4]: 51% | growth [5]: 91.3% | growth [6]: 61.6% | growth [7]: 87.2% | growth [8]: 59.4% | growth [9]: 45.7%

c1ccc2cc(C[n+]3ccn(CCCCCCCCCCn4cc[n+](Cc5ccc6ccccc6c5)c4)c3)ccc2c1
growth [1]: -39.4% (active) | growth [2]: 13.7% | growth [3]: 4.24% (active) | growth [4]: 77.5% | growth [5]: 15.1% | growth [6]: 52.2% | growth [7]: 74.7% | growth [8]: 9.69% (active)

CC(=O)Oc1ccc(/C(=C(\C)c2ccc(Cl)cc2)c2ccc(OCCN3CCCCC3)cc2)cc1
growth [1]: 58.4% | growth [2]: 62.7% | growth [3]: 64.6% | growth [4]: 47.7% | growth [5]: 68.4% | growth [6]: 58.3% | growth [7]: 74.9% | growth [8]: 57.5% | growth [9]: 17.5%

O=C(COc1ccc(-c2nc3cc(Cl)c(Cl)cc3[nH]2)cc1)N=Nc1c(O)[nH]c2ccc(Cl)cc12
growth [1]: 90.2% | growth [2]: 96.8% | growth [3]: 74.5% | growth [4]: 94.4% | growth [5]: 91.4% | growth [6]: 71.8% | growth [7]: 76.3% | growth [8]: 91.3% | growth [9]: 24.2%

O=C(CSc1oc(-c2ccccc2)nc1S(=O)(=O)c1ccccc1)Nc1ccc(F)cc1
growth [1]: 87.6% | growth [2]: 78.2% | growth [3]: 89% | growth [4]: 76.8% | growth [5]: 91.8% | growth [6]: 80.2% | growth [7]: 73.1% | growth [8]: 82.6% | growth [9]: 84.7%
